The text below walks through data of PubChem BioAssay (EPA / NIEHS).

The target in test [1] is Glucocorticoid receptor (Homo sapiens) (UniProt P04150). Kind of test: NVS_NR_hGR: NovaScreen (NVS) Nuclear Receptor Binding Assay for human Glucocorticoid Receptor (GR) (AID 2283363).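 On AC50: activity is loss of specific radioligand binding signal relative to DMSO.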 An outline of the steps: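 Single-readout cell-free binding: radioligand plus extracted receptor, 16-hour dosing, filter radiodetection; 25 uM duplicate primary, concentration series secondary.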
Glucocorticoid receptor (Homo sapiens), sequence (P04150 whole entry, looked up): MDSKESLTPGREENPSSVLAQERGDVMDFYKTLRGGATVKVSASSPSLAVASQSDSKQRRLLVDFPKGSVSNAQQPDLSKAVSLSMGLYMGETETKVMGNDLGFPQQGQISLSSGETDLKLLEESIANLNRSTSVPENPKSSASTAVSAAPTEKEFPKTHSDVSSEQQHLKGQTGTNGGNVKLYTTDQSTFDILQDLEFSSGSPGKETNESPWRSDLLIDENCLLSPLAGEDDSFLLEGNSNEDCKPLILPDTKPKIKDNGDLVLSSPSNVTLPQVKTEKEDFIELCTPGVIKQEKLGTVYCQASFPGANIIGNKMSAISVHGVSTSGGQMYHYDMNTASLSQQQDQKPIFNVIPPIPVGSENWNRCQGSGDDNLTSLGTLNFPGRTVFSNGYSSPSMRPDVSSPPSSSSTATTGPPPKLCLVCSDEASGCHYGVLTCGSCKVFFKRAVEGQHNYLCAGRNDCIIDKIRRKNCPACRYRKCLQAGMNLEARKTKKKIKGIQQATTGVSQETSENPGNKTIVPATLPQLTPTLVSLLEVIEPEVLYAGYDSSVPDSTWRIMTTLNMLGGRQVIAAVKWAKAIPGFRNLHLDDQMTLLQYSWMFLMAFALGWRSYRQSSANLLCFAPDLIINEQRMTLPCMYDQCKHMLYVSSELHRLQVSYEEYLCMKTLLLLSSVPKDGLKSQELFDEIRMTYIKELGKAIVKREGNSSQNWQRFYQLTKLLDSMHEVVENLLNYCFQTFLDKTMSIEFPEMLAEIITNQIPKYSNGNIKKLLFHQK

In test [2] the target is Estrogen receptor (Homo sapiens) (UniProt P03372). Kind of test: OT_ER_ERaERa_1440: Odyssey Thera (OT) 24-hour HEK293T Protein-Complementation Assay for Estrogen Receptor-alpha/-alpha Homodimer (AID 2283349).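 Further: hits raise fluorescence above DMSO for agonists and antagonists alike.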 A digest of the protocol: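 Stably transfected HEK293T; ERα LBD homodimer PCA. 24 h dosing, fluorescence intensity read, gain-of-signal vs DMSO.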
Estrogen receptor (Homo sapiens), sequence (P03372 whole entry, looked up, the tested form may be a part): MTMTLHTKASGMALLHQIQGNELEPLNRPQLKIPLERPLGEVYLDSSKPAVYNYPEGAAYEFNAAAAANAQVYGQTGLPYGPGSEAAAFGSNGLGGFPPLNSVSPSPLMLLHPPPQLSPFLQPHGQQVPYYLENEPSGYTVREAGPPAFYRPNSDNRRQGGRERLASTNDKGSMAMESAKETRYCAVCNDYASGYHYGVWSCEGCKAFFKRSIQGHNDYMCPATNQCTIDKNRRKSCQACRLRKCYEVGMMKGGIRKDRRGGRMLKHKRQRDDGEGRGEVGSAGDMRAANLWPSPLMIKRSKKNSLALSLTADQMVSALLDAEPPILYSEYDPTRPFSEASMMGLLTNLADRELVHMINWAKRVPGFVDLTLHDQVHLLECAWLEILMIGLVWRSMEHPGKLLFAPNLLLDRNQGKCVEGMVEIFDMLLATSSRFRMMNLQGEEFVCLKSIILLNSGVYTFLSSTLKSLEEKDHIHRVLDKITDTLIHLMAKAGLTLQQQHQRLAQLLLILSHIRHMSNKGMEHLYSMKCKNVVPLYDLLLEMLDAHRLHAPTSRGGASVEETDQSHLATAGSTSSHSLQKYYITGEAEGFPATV
Test [3] shares this target. Kind of test: OT_ER_ERaERa_0480: Odyssey Thera (OT) 8-hour HEK293T Protein-Complementation Assay for Estrogen Receptor-alpha/-alpha Homodimer (AID 2283351).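 Further: rise in fluorescence from reassembled reporter fragments on ERα LBD homodimer in nucleus or whole cell.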 A digest of the protocol: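 Read-out: fluorescence intensity rise relative to DMSO, nuclear for agonists, nuclear plus cytoplasmic for antagonists. Construct is the ERα LBD (aa 310-547) homodimer fragment-complementation pair, stably expressed in HEK293T; exposure 8 h.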

Test [4] addresses T1, Estrogen receptor (Homo sapiens) + Estrogen receptor beta (Homo sapiens) (UniProt P03372+Q92731). The experiment in a line: OT_ER_ERaERb_0480: Odyssey Thera (OT) 8-hour HEK293T Protein-Complementation Assay for Estrogen Receptor-alpha/-beta Heterodimer (AID 2283352). A digest of the protocol: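 Increase in mean fluorescence intensity, measured by laser scanning plate cytometry, reported ER-alpha/ER-beta LBD complementation in HEK293T cells after 8 h chemical exposure. DMSO served as baseline; basal signal is low, punctate and cytoplasmic.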

The target of test [5] is T1, Estrogen receptor (Homo sapiens) + Estrogen receptor beta (Homo sapiens). Kind of test: OT_ER_ERaERb_1440: Odyssey Thera (OT) 24-hour HEK293T Protein-Complementation Assay for Estrogen Receptor-alpha/-beta Homodimer (AID 2283356).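 Further: heteromer of ER alpha and ER beta binding domains; hits raise reporter fluorescence and both agonists and antagonists give an increase.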 A digest of the protocol: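 Heterodimerisation of ERα (aa 310-547) and ERβ (aa 263-489) ligand binding domains was tracked as fluorescence gain in stably transfected HEK293T cells following 24 h dosing, normalised to DMSO controls.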

Test [6] deals with Estrogen receptor beta (Homo sapiens) (UniProt Q92731). The experiment in a line: OT_ER_ERbERb_0480: Odyssey Thera (OT) 8-hour HEK293T Protein-Complementation Assay for Estrogen Receptor-beta/-beta Homodimer (AID 2283357).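 Further: active means signal gain over DMSO baseline.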 An outline of the steps: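 Fluorescence gain from complemented reporter fragments on ER-beta LBD homodimer in HEK293T was quantified against DMSO controls after 8 h treatment, fixation in 4% formaldehyde and Draq5 staining.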
Estrogen receptor beta (Homo sapiens), sequence (Q92731 whole entry, looked up, the tested form may be a part): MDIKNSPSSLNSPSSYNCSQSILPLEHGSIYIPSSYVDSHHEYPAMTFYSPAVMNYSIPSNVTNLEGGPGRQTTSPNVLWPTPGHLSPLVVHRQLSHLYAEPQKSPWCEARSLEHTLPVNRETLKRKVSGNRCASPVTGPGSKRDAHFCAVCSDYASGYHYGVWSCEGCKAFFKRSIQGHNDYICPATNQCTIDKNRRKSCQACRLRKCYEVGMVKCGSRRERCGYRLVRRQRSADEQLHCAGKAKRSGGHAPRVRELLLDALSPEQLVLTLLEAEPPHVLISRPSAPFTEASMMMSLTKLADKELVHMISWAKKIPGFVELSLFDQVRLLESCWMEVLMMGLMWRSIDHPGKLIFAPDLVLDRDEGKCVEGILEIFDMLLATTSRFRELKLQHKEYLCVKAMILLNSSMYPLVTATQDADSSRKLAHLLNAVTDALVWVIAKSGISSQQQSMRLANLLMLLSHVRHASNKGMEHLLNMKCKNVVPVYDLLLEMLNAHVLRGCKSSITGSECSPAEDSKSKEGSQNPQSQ

For test [7], the target named is human Peroxisome Proliferator-activated Receptor alpha (PPARa), PPARA (gene 5465) (UniProt Q07869). Kind of test: NVS_NR_hPPARa: NovaScreen (NVS) Nuclear Receptor Binding Assay for human Peroxisome Proliferator-activated Receptor alpha (PPARa) (AID 2283359).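 Further: activity means loss of TR-FRET signal versus DMSO baseline.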 A digest of the protocol: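 One-hour incubation, cell-free extracted protein, TR-FRET binding readout; signal loss vs DMSO scored. Screen: 25 uM duplicates, confirmatory dose series for actives.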

A further test addresses PGR (gene 5241) (UniProt P06401). Kind of test: NVS_NR_hPR: NovaScreen (NVS) Nuclear Receptor Binding Assay for human Progestron Receptor (PR) (AID 2283360).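 Further: active means loss of bound radioligand signal versus DMSO baseline.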 A digest of the protocol: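 Cell-free radioligand binding using receptor protein extracted from T47D cells, read by scintillation counting 18 hours after dosing. Loss of signal relative to DMSO baseline indicates displacement; primary screen single concentration 25 uM in duplicate, actives followed in concentration series.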

For test [8], the system named is guinea pig Dopamine Transporter (DAT), gene 100714898. The experiment in a line: NVS_TR_gDAT: NovaScreen (NVS) Transporter Assay for guinea pig Dopamine Transporter (DAT) (AID 2283369).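 Further: active compounds lower bound radioligand signal relative to DMSO.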 A digest of the protocol:
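Test chemicals were incubated 2 h with guinea pig striatal membranes and a radioligand; bound label was separated by filtration and counted. Screening ran at 25 uM, followed by concentration-response testing to a 50 uM maximum.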

In test [9] the target is Androgen Receptor/SRC-1 Co-activator, AR (gene 367) (UniProt P10275). The experiment in a line: OT_AR_ARSRC1_0960: Odyssey Thera (OT) 16-hour HEK293T Protein-Complementation Assay for Androgen Receptor/SRC-1 Co-activator (AID 2283353).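 Further: actives raise the signal above DMSO so potency reflects increased AR and SRC-1 complex.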 A digest of the protocol: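 Readout: 488 nm nuclear-to-cytoplasmic fluorescence ratio from imaging of at least 400 cells per image, 16 h post-dose. Reporter is Venus YFP complementation between AR and SRC-1 fusions, stably expressed in HEK293T; activity scored upward relative to DMSO.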
Androgen Receptor/SRC-1 Co-activator, AR (gene 367), sequence (P10275 whole entry, looked up, the tested form may be a part): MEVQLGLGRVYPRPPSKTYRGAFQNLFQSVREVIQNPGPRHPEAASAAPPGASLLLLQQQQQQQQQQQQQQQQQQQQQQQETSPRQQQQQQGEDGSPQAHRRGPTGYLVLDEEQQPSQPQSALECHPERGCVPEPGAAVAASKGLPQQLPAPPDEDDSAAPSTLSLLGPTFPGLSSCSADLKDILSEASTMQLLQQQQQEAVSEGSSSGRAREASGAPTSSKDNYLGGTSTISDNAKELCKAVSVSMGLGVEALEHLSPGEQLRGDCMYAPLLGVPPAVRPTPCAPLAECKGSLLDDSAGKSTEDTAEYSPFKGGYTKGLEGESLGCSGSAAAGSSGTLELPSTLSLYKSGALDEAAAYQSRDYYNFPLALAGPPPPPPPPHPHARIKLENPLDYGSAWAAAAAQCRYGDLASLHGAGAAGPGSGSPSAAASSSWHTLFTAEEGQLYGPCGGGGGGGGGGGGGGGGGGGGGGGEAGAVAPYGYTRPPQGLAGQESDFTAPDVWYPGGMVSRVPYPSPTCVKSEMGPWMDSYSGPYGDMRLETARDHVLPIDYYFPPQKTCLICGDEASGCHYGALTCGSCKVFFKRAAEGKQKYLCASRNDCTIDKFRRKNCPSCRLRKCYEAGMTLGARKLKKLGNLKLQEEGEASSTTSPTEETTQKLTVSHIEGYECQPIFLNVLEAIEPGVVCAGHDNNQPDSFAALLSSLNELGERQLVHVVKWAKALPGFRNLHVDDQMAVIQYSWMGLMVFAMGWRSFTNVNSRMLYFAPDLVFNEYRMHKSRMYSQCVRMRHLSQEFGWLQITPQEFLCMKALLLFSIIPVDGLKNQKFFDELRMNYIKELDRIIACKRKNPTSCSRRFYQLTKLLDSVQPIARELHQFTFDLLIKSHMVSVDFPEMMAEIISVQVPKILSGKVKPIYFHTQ

Test [10] shares this target. The experiment in a line: OT_AR_ARSRC1_0480: Odyssey Thera (OT) 8-hour HEK293T Protein-Complementation Assay for Androgen Receptor/SRC-1 Co-activator (AID 2283354).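 Further: hits raise the complementation signal above DMSO so AC50 marks enhancers.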 An outline of the steps:
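After 8 h dosing, stably expressing HEK293T cells with split-Venus AR/SRC-1 fusions were imaged (488, 635nm). The 488nm N/C ratio per image gave the endpoint, analysed in the positive direction against DMSO.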

The target in test [11] is human Dopamine Transporter (DAT), SLC6A3 (gene 6531) (UniProt Q01959). Kind of test: NVS_TR_hDAT: NovaScreen (NVS) Transporter Assay for human Dopamine Transporter (DAT) (AID 2283374).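 Further: activity means loss of bound radioligand signal relative to DMSO.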 An outline of the steps: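 Extracted human SLC6A3 protein incubated 1 h with radioligand and test chemical; bound fraction separated on filters and counted. Single 25 uM duplicate screen preceded concentration-response follow-up; positive and negative controls on every plate.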
human Dopamine Transporter (DAT), SLC6A3 (gene 6531), sequence (Q01959 whole entry, looked up): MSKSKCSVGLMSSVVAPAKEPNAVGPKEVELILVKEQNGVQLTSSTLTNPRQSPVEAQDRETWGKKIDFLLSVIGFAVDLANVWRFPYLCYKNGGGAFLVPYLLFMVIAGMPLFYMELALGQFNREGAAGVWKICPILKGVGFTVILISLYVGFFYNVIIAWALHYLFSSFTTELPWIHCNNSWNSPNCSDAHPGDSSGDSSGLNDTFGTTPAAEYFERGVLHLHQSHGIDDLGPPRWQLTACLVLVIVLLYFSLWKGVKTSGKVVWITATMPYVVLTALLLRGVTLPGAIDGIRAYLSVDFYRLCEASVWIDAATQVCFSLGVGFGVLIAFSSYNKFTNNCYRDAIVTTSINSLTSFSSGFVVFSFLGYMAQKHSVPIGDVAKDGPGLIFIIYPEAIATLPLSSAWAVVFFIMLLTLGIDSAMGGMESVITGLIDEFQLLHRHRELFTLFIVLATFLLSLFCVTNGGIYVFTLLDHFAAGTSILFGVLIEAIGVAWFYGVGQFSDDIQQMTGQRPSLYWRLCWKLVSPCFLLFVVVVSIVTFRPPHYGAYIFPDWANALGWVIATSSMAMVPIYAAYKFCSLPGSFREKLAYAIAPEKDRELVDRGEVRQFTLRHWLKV

In test [12] the target is Retinoic acid receptor alpha (Homo sapiens) (UniProt P10276). The experiment in a line: NVS_NR_hRAR_Antagonist: NovaScreen (NVS) Nuclear Receptor Binding Assay for human Retinoic Acid Alpha Receptor Antagonism (RAR) (AID 2283358). An outline of the steps:
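Chemicals were first tested in duplicate at 25 uM, then actives in concentration series, in a cell-free TR-FRET antagonist binding format. Measurements were taken 2 hours after dosing and loss of signal was evaluated against DMSO controls.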

Test [13] shares this target. The experiment in a line: NVS_NR_hRARa_Agonist: NovaScreen (NVS) Nuclear Receptor Binding Assay for human Retinoic Acid Alpha Receptor Agonism (RAR) (AID 2283361). An outline of the steps: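 Compounds screened at 25 uM, duplicate, then in concentration series if active. Detection: TR-FRET gain of signal versus DMSO after 2 h with cell-free extracted RARα.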
For test [14], the target named is human Thyroid Receptor Alpha (TRa), THRA (gene 7067) (UniProt P10827). The experiment in a line: NVS_NR_hTRa_Antagonist: NovaScreen (NVS) Nuclear Receptor Binding Assay for human Thyroid Receptor Alpha Antagonism (TRa) (AID 2283362).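 Further: activity is loss of signal relative to DMSO baseline.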 An outline of the steps: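 Chemicals were first screened in duplicate at 25 uM, then actives were retested in concentration series. Binding to the extracted receptor was measured 1 h after dosing by AlphaLISA chemiluminescence, with decreased signal versus DMSO scored as activity.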

In test [15] the target is guinea pig Sigma Receptor, Non-selective Binding, SIGMAR1 (gene 100135589) (UniProt Q60492). Kind of test: NVS_OR_gSIGMA_NonSelective: NovaScreen (NVS) Nuclear Receptor Binding Assay for guinea pig Sigma Receptor, Non-selective Binding (AID 2283367). A digest of the protocol: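 Test chemicals were screened in duplicate at 25 uM, then in concentration series if active, against radioligand binding to guinea pig brain membranes; filtration and scintillation counting at 1 h measured remaining bound ligand.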

Molecules are shown by their SMILES. Results filed as inconclusive are left out. Activity calls are given as the source filed them. How the source made its calls: active means hit-call score of the fitted dose curve at least 0.9, where 1 is the maximum; inconclusive means response in the unintended direction; inactive means score below 0.9.

Retinoic acid receptor alpha (Homo sapiens), sequence (P10276 whole entry, looked up): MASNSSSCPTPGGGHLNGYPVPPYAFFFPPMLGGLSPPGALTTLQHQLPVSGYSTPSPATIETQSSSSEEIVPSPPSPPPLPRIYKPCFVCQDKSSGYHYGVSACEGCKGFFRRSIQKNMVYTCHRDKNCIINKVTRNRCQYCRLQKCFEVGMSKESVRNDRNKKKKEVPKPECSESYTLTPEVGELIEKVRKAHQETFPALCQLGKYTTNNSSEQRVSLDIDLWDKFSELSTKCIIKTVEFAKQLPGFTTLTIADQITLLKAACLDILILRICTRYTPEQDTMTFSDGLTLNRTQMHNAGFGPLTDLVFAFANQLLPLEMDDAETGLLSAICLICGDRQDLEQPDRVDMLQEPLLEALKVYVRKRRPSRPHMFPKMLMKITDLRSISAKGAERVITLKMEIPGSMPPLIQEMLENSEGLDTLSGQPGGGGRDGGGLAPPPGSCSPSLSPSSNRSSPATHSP
T1 sequence (P03372 whole entry, looked up, the tested form may be a part): as the sequence (P03372 whole entry, looked up, the tested form may be a part) above
T1 sequence (Q92731 whole entry, looked up, the tested form may be a part): as the sequence (Q92731 whole entry, looked up, the tested form may be a part) above
PGR (gene 5241), sequence (P06401 whole entry, looked up): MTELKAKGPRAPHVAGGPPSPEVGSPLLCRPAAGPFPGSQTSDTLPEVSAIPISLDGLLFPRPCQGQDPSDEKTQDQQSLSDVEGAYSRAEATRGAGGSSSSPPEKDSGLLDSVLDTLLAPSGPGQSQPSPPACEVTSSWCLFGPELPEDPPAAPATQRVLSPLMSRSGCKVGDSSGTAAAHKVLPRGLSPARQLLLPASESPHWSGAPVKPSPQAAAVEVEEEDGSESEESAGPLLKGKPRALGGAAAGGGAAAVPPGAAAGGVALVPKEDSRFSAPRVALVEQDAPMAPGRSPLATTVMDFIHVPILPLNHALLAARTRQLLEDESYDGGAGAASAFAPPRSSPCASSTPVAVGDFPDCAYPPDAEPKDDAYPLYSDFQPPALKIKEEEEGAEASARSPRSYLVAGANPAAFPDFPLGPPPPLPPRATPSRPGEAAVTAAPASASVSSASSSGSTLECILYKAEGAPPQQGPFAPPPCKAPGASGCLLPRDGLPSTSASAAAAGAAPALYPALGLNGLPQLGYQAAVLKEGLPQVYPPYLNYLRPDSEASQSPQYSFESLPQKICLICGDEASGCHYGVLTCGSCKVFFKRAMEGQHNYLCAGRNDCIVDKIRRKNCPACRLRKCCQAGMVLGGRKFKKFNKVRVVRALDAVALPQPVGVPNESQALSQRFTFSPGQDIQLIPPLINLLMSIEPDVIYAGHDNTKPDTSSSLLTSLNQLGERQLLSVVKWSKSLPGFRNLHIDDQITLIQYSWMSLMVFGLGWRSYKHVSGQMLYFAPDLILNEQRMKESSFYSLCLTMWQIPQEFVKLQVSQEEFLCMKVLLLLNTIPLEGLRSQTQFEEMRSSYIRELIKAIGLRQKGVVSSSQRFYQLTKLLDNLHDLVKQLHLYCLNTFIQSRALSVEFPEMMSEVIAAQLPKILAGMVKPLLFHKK

`CO[Si](CCCS)(OC)OC`: the molecule was classed as inactive in test [1].
Turning to `CCCC(CC)c1ccccc1` (centres undefined), the call in test [2], in test [3], in test [4], in [5], in [6] and in test [7] was inactive. In addition, in test [1], the result was inactive.
On to `Cc1cc(=O)[nH]c(=O)[nH]1`, for which, in the test with PGR (gene 5241), the molecule was classed as inactive.
`[Cl][Eu]([Cl])[Cl]`: in test [8], the AC50 – broadly, the concentration at which the activity in the assay is half-maximal – is 18.2 µM (active).
Regarding `CCc1cccc(C)c1N`, the AC50 in test [2] is 74.6 µM (active). Moreover, the result in test [3], in test [9] and in [10] was inactive.
Consider `CCC(C)c1ccccc1` (centres undefined), for which, in the test with PGR (gene 5241), the call was inactive.
With `c1ccc(-c2nc3ccccc3[nH]2)cc1`, the half-maximal activity concentration (AC50) in test [11] was 14.9 µM (active).
As to `CCCCCC[C@@H](O)C/C=C\CCCCCCCC(=O)OCC(O)CO` (some centres undefined), the call in [2], in [3] and in [9] was inactive. Besides, in [7], the AC50 is 15.5 µM (active).
As for `CCCCCCOc1ccc(N)cc1`, in test [2], the AC50 was 23.9 µM (active). Moreover, the result in [3] and in test [1] was inactive.
`CC1=NN(c2ccc(S(=O)(=O)O)cc2)C(=O)C1N=Nc1ccccc1` (centres undefined): the outcome in test [2] and in [3] was inactive. Further, the AC50 in test [1] is 12.8 µM (active).
In the case of `NC(=O)Nc1ccccc1`, the molecule was classed as inactive in [2], in test [4], in test [5], in test [6] and in test [12].
Take `O=C(O)c1cc(O)c2ccccc2c1O`: the call in [2], in [3] and in test [13] was inactive. Moreover, the results for the AC50 in test [14] and in test [1] were 18.4 µM (active) and 9.52 µM (active), respectively.
For the molecule `Nc1ncnc2nc[nH]c12`, the molecule was called inactive in test [11].
As for `CCCCC(C=O)CC` (centres undefined), the outcome in [2], in [3], in test [4], in test [5] and in [6] was inactive.
With `CCN(CC)c1cccc(C)c1`, the AC50 was 38.5 µM (active) in test [15] and 4.96 µM (active) in test [8].
With `C1CNCCN1`, the outcome in test [2], in [3], in test [4], in test [5] and in test [6] was inactive.
Consider `CC/C=C\C/C=C\C/C=C\CCCCCCCC(=O)OC`, for which the molecule was called inactive with PGR (gene 5241). Also, the AC50 in test [1] was 8.39 µM (active).
On to `CN(C)c1ccc2nc3ccc(=[N+](C)C)cc-3sc2c1`, for which the outcome in test [2] was inactive. In addition, the AC50 in test [3] was 50 µM (active); in test [4], 76.6 µM (active); in test [5], 12 µM (active); in [6] it was 70.8 µM (active); in [13] it was 32.7 µM (active); in [14], 7.57 µM (active).
Regarding `CC(C)CCCCCOC(=O)CS`, the molecule was called inactive in the test with PGR (gene 5241).
Regarding `CCCCCCOC(=O)CCCCC(=O)OCCCCCC`, the call in test [2], in test [3], in test [4], in test [5], in test [6] and in test [11] was inactive.
On to `O=S(=O)(O)c1ccc(N=Nc2c(O)ccc3ccccc23)cc1`, for which the outcome in test [2], in [3] and in [5] was inactive. In addition, the results for the concentration at half-maximal activity (AC50) in [13], in test [14] and in test [1] were 31.9 µM (active), 17.1 µM (active) and 17.2 µM (active), respectively.
Take `C=C(C)C1CC=C(C)CC1` (centres undefined): the result in [2], in test [3] and in test [1] was inactive.
